In all, about 48,000 compounds went through this assay and about 13,000 (27%) showed an effect of 50% or more. Some of the results follow.
Tested on: Wolbachia pipientis
Experiment: Anti-Wolbachia Cell-Based Screen
Type: functional
Set-up: scale not given: in the data most compounds retested in dose-response had high values
Settings: 5 µM

First: CC(C)CS(=O)(=O)CCNc1ncccn1
Second: CCOc1ncccc1NC(=O)c1sccc1C
The “Percent Effect” value of the first is lower: -11.8% for the first, -6.226% for the second.

Compared with `FC(F)Oc1ccccc1CN1CCCC(c2nccn2CC2CC2)C1` (stereo not drawn), `N#Cc1ccccc1CN1CCCC(c2nccn2CC2CCC2)C1` (stereo not drawn) is higher in “Percent Effect” value: -15.63% for the first, 17.05% for the second.

First: Cc1nccn1CCCN1CCCC(c2ccccc2)C1 (stereo not drawn)
Second: Cc1nccn1CCCN1CCCC(c2nccn2C)C1 (stereo not drawn)
The “Percent Effect” value of the first is lower: 96.96% for the first, 103.4% for the second.

Going from `O=C(c1ccccn1)N1CCCC(c2nccn2CC2CCC2)C1` (stereo not drawn) to `Cc1nccn1CCCN1CCCC(c2nccn2CC2CCC2)C1` (stereo not drawn), the “Percent Effect” value rises from 7.496% to 94.54%.

Compared with `c1cn(CC2CC2)c(C2CCN(CCC3CCOC3)CC2)n1` (stereo not drawn), `Cc1nccn1CCCN1CCC(c2nccn2CC2CCC2)CC1` is higher in “Percent Effect” value: -2.095% for the first, 81.99% for the second.

Going from `CCn1ccnc1CN(C)C1CCCN(CCCc2ccccc2)C1` (stereo not drawn) to `Cc1nccn1CCC(=O)N1CCCN(CCCc2ccccc2)CC1`, the “Percent Effect” value falls from 28.9% to 9.498%.

Compared with `COCCCN1CCCC(c2nccn2CC2CCC2)C1` (stereo not drawn), `CCn1c(C2CCCN(Cc3nccn3CCOC)C2)nn(C)c1=O` (stereo not drawn) is lower in “Percent Effect” value: 85.63% for the first, 3.298% for the second.

Compared with `CC(C(=O)N1CCCC1)N1CCC(c2nccn2CC2CCC2)CC1` (stereo not drawn), `Cn1ccnc1C1CCN(CCN2CCOCC2)CC1` is lower in “Percent Effect” value: -1.675% for the first, -3.118% for the second.

Compared with `CCC1CC(=O)NCc2nc3sc(C)cn3c21` (stereo not drawn), `COc1c(C2CCCN2C(=O)c2cnc[nH]2)c(C)nn1C` (stereo not drawn) is higher in “Percent Effect” value: 11.81% for the first, 99.16% for the second.

Going from `CCOc1nnc(CN2CCC(c3cc4ccccc4[nH]3)CC2)s1` to `Cc1ccc(C)c2c(O)cc(CN3CCC(c4nncn4C)CC3)nc12`, the “Percent Effect” value rises from -12.75% to 4.156%.

First: CC(=O)c1cccc(OCCCC(=O)NC(C#N)CC(C)C)c1 (stereo not drawn)
Second: CC(C)C(CCO)NC(=O)Nc1cc(F)ccc1-n1cccn1 (stereo not drawn)
The “Percent Effect” value of the first is lower: -6.212% for the first, 1.933% for the second.

Compared with `COCCCC(=O)N1CC(=O)Nc2cc(Br)ccc21`, `COCCn1/c(=N/C(=O)C(C)C)sc2cc(Cl)ccc21` is higher in “Percent Effect” value: -0.04468% for the first, 4.263% for the second.

Compared with `Cc1nccn1Cc1nnc(C2CCCN(Cc3cccnc3)C2)n1C` (stereo not drawn), `Cn1ccnc1CN1CCCC(Cc2ccccn2)C1` (stereo not drawn) is lower in “Percent Effect” value: -3.702% for the first, -12.05% for the second.

Compared with `CC(=O)N1CCC(N2CC[C@H](c3nc4cc(C)ccc4o3)C2)CC1`, `O=C([C@@H]1Cc2[nH]cnc2CN1Cc1cc2ccccc2o1)N1CCCC1` is higher in “Percent Effect” value: -0.1678% for the first, 9.512% for the second.

First: CNC(=O)NC(=O)CN1CCCC(Cc2ccccc2OC)C1 (stereo not drawn)
Second: Cc1ccccc1CNC(=O)CN1CCCC(Cc2nccn2C)C1 (stereo not drawn)
The “Percent Effect” value of the first is lower: -10.54% for the first, 107% for the second.

First: Cn1ccnc1CN1CCN(CCOc2ccccc2C#N)CC1
Second: Cc1ccccc1CN1CCN(Cc2nccn2C)CC1
The “Percent Effect” value of the first is higher: -0.4037% for the first, -1.21% for the second.

Going from `Cn1ccnc1CN1CCC(CCC(=O)Nc2ccccc2Cl)CC1` to `Cc1ccccc1CNC(=O)C1CCN(Cc2nccn2C)CC1`, the “Percent Effect” value rises from 11.71% to 101.3%.

First: CC(=O)N[C@@H]1CN(CC(=O)NCc2ccccc2C)C[C@H]1C(C)C
Second: Cc1ccccc1C(C(=O)NCCN1CCC(CO)CC1)N(C)C (stereo not drawn)
The “Percent Effect” value of the first is lower: -3.086% for the first, -0.033% for the second.

Going from `Cn1ccnc1CN1CCC(Cc2ccccn2)CC1` to `O=C(NCc1nnc2n1CCCCC2)N(Cc1ccccn1)C1CC1`, the “Percent Effect” value falls from 101.7% to -22.11%.

Going from `OCCN(Cc1cccnc1)c1ncc(Br)cn1` to `CC(C)COc1cncc(NCC(O)c2ccco2)n1` (stereo not drawn), the “Percent Effect” value rises from -8.725% to 9.809%.

First: CC(=O)NCCCC(=O)NC1(c2ccc(Cl)c(Cl)c2)CC1
Second: CC(=O)NCCCSC1CCN(c2ccccc2Cl)C1=O (stereo not drawn)
The “Percent Effect” value of the first is lower: -4.491% for the first, 1.299% for the second.

Going from `Cc1cc(C(F)(F)F)nc(CNC(=O)C2CCCCCN2C)n1` (stereo not drawn) to `Cc1cc(C(F)(F)F)nc(C2CCCN2S(C)(=O)=O)n1` (stereo not drawn), the “Percent Effect” value rises from -5.462% to 108.4%.

Going from `Cc1cc(C(F)(F)F)nc(C2COCCN2S(C)(=O)=O)n1` (stereo not drawn) to `Cc1cc(S(=O)(=O)N2CCOCC2C#N)ccc1F` (stereo not drawn), the “Percent Effect” value falls from 108.9% to -3.602%.

Going from `CN1CCOC[C@H]1c1nc(C(C)(C)C)c[nH]1` to `CC(C)(C)c1cn2nc(N3CCOC(Cn4cncn4)C3)sc2n1` (stereo not drawn), the “Percent Effect” value falls from 12.45% to 9.569%.

Going from `O=C(c1cccnc1O)N1CCC2(CCCO2)CC1` to `COCC1COCCC12CCN(C(=O)CCOc1ccccc1)CC2` (stereo not drawn), the “Percent Effect” value rises from -3.936% to 9.795%.

Compared with `COc1cc2c(cc1CNCc1cccnc1OC)OC(C)C2` (stereo not drawn), `COc1c(CNCc2cccc(CS(C)(=O)=O)c2)c(C)nn1C` is lower in “Percent Effect” value: 4.577% for the first, -2.544% for the second.

Compared with `Cc1noc(-c2ccc(N3CCCC(C(=O)c4nccn4C)C3)nc2)n1` (stereo not drawn), `Cc1nn(C)c(Cl)c1C1CCCN1C(=O)c1ccc[nH]1` (stereo not drawn) is higher in “Percent Effect” value: 20.25% for the first, 99.71% for the second.

Compared with `CC(C)(CNC(=O)Nc1ccc(S(=O)(=O)C(F)F)cc1)N1CCOCC1`, `COCC1COCCC12CCN(S(=O)(=O)c1ccc(C)cc1)CC2` (stereo not drawn) is higher in “Percent Effect” value: 14.64% for the first, 101.4% for the second.

Compared with `CCN(CC)Cc1ccccc1NC(=O)N(C)Cc1ccccc1O`, `CCn1nc(C)cc1C(=O)OCCNc1ncnc2ccccc12` is lower in “Percent Effect” value: -1.773% for the first, -8.299% for the second.

Going from `COc1c(CNCc2ccc(S(C)(=O)=O)cc2)c(C)nn1C` to `COc1c(CNCc2ccc(CS(C)(=O)=O)cc2)c(C)nn1C`, the “Percent Effect” value rises from 139.8% to 148.4%.

First: COc1c(CNCc2ccc(CN(C)C)cc2)c(C)nn1C
Second: CN(Cc1ccc(O)cc1)C(=O)NCc1nnc2n1CCCCC2
The “Percent Effect” value of the first is lower: 4.116% for the first, 89.08% for the second.

Compared with `CCc1cc(N[C@@H](CO)C(N)=O)n2nc(C)c(C)c2n1`, `COCCn1cnnc1C(C)NC(=O)c1[nH]c2c(C)cc(C)cc2c1C` (stereo not drawn) is lower in “Percent Effect” value: 2.16% for the first, -15.82% for the second.

Compared with `O=c1c2ccccc2nnn1CN(CC1CCOC1)C1CC1` (stereo not drawn), `COCCN1CCC(CN(Cc2ccncc2)C2CCC2)CC1` is higher in “Percent Effect” value: -7.02% for the first, 3.665% for the second.

First: Cc1cc(-c2nn(C)c(Cl)c2CN2CC[C@H](CO)[C@@H](O)C2)no1
Second: Cc1nn(C)c(Cl)c1C1CCCN1C(=O)c1cnc[nH]1 (stereo not drawn)
The “Percent Effect” value of the first is lower: 35.82% for the first, 106.1% for the second.

Compared with `Cn1cc(-c2csc(N3CCN(c4nccs4)CC3)n2)cn1`, `CC1CN(c2ncnc3sccc23)CCN1c1nccs1` (stereo not drawn) is higher in “Percent Effect” value: -4.686% for the first, 102.8% for the second.

Compared with `COc1c(C2CCCN2c2ncnc3c2cnn3C)c(C)nn1C` (stereo not drawn), `CC1CN(c2ncnc3c2cnn3C)CCN1c1nccs1` (stereo not drawn) is higher in “Percent Effect” value: -11.95% for the first, 136.1% for the second.

Compared with `Cc1cnn(CC2CCCN2c2ncnc3sccc23)c1` (stereo not drawn), `c1cnn(CC2CN(c3ncnc4sccc34)CCO2)c1` (stereo not drawn) is lower in “Percent Effect” value: -4.98% for the first, -13.3% for the second.

Compared with `CCc1nc(C)c(C(=O)NCCNc2ncnc3sccc23)s1`, `CNC(=O)c1sc(C(NC(=O)c2ccccc2)C2CC2)nc1C` (stereo not drawn) is higher in “Percent Effect” value: -61.04% for the first, 1.807% for the second.

Compared with `Cc1nc(CN2C[C@@H]3CN(C(=O)C4(C#N)CC4)C[C@@H]3C2=O)cs1.O=C(O)C(F)(F)F`, `Cc1nc(CN2CCC3(CC2)CC(c2cccnc2)C(=O)N3C)cs1.O=C(O)C(F)(F)F.O=C(O)C(F)(F)F` (stereo not drawn) is higher in “Percent Effect” value: -7.986% for the first, 114.5% for the second.

Compared with `O=C(Cc1ccco1)N1CCC2(CCOCC2COCC2CC2)CC1` (stereo not drawn), `CCOCC1COCCC12CCN(C(=O)CC1=CCCCC1)CC2` (stereo not drawn) is higher in “Percent Effect” value: -44.1% for the first, -10.97% for the second.

Compared with `COCC1COCCC12CCN(S(=O)(=O)c1ccccc1C)CC2` (stereo not drawn), `COCC1COCCC12CCN(S(=O)(=O)c1ccccc1)CC2` (stereo not drawn) is lower in “Percent Effect” value: 121.7% for the first, 111.6% for the second.

Going from `CCO[C@@H]1CO[C@@]2(CCCN(S(=O)(=O)c3cccnc3)C2)C1.O=C(O)C(F)(F)F` to `COCC1COCCC12CCN(S(=O)(=O)c1cccnc1)CC2.O=C(O)C(F)(F)F` (stereo not drawn), the “Percent Effect” value rises from -5.792% to 117.9%.

First: CCOCC1COCCC12CCN(C(=O)CS(C)(=O)=O)CC2 (stereo not drawn)
Second: COCC1COCCC12CCN(C(=O)CC1=CCCCC1)CC2 (stereo not drawn)
The “Percent Effect” value of the first is higher: -11.35% for the first, -25.41% for the second.

Compared with `COCC1COCCC12CCN(C(=O)CCc1ccccc1)CC2` (stereo not drawn), `Cc1ccc(CN2CCC3(CC2)CC3CN(C)Cc2cccnc2)o1.O=C(O)C(F)(F)F.O=C(O)C(F)(F)F.O=C(O)C(F)(F)F` (stereo not drawn) is higher in “Percent Effect” value: -6.521% for the first, 5.127% for the second.

First: CCn1cc2c(n1)CN(S(=O)(=O)c1cccnc1)CC2COC.O=C(O)C(F)(F)F (stereo not drawn)
Second: Cc1cc(C(=O)N2CCC3(CC2)CC(c2cccnc2)C(=O)N3C)no1.O=C(O)C(F)(F)F (stereo not drawn)
The “Percent Effect” value of the first is lower: -12.46% for the first, 1.086% for the second.

Compared with `CCCNC(=O)Cn1nc(C(C)C)c2cnn(C(C)(C)C)c2c1=O`, `CCc1sc(C(=O)Nc2cnn(CC(N)=O)c2)cc1C` is lower in “Percent Effect” value: 13.78% for the first, -1.226% for the second.

Compared with `Cn1cc(C2CCCN2CCCc2nc(-c3cccs3)no2)cn1` (stereo not drawn), `Cc1csc(CNC(=O)N(C)Cc2nnc3n2CCC3)n1` is lower in “Percent Effect” value: 7.461% for the first, -16.98% for the second.

Compared with `O=C(Nc1nncs1)NC1CCc2ccccc21` (stereo not drawn), `CN(Cc1ccncc1)C(=O)NCc1nnc2n1CCCCC2` is higher in “Percent Effect” value: -2.226% for the first, 124.1% for the second.

Going from `OCC1COCCN(c2ncccc2C(F)(F)F)C1` (stereo not drawn) to `Cc1ccc(CN2CCC3(CC2)CC(c2cccnc2)C(=O)N3C)o1.O=C(O)C(F)(F)F.O=C(O)C(F)(F)F` (stereo not drawn), the “Percent Effect” value rises from 17.46% to 111.7%.

Compared with `Cc1nn(C)c(Cl)c1C1CCCN1C(=O)c1cc(Cl)c[nH]1` (stereo not drawn), `COc1c(C2CCCN2C(=O)c2cc(Cl)c[nH]2)c(C)nn1C` (stereo not drawn) is lower in “Percent Effect” value: 15.12% for the first, 7.72% for the second.

Going from `c1ccc(-c2noc([C@@H]3Cc4nc[nH]c4CN3)n2)cc1` to `Cc1cccc(CN2CCC3(CC2)CC(c2cccnc2)C(=O)N3C)n1.O=C(O)C(F)(F)F.O=C(O)C(F)(F)F` (stereo not drawn), the “Percent Effect” value rises from -8.482% to 108%.

First: COCCCN(Cc1cnc(N2CCCC2)nc1)C1CCN(C)CC1
Second: COCCCN(Cc1cnc(C2CCCCC2)nc1)C1CCN(C)CC1
The “Percent Effect” value of the first is lower: 104.1% for the first, 105.2% for the second.

Going from `COCCN1CCC(CN(Cc2ccncc2)C2CCCCC2)CC1` to `COCCCN(C(=O)c1ccc(-n2ccnc2)cc1)C1CCN(C)CC1`, the “Percent Effect” value rises from -7.976% to -6.688%.

First: COCCCN1CCc2cncnc2C1
Second: Cc1cccc(CN2CCC3(CC2)CC(Oc2cccnc2)C3)n1.O=C(O)C(F)(F)F.O=C(O)C(F)(F)F
The “Percent Effect” value of the first is higher: -3.846% for the first, -6.69% for the second.

From ChEMBL document CHEMBL3988442, “University of Dundee, Small-Polar-MMV Screening Library” (2021)
